# About 79,000 compounds went through this panel and 15% of them were active in at least one assay; those are over-represented in the sample as a whole. A number with no mark means an inactive call. Activity calls are given as the source filed them. Rule as the data show it: active = growth inhibition above about 70%; inactive = the rest.
# Legend:
# [1] = NCI Yeast Anticancer Drug Screen. Data for the rad52 strain (AID 147);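 also: 0% = growth of vehicle-treated control cultures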; settings: S. cerevisiae rad52 mutant growth inhibition, hits give high values
# How it was run: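 Measured: yeast growth inhibition. System: strain with a defined DNA damage repair alteration. Reference: vehicle-treated control cultures.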
# [2] = NCI Yeast Anticancer Drug Screen. Data for the wt1 strain (AID 149);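 also: 0% = growth of vehicle-treated wt1 cultures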; settings: S. cerevisiae wt1 strain (SPY 50644) growth inhibition, hits give high values
# How it was run: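 wt1 strain grown with compound or vehicle; inhibition taken from the growth difference.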
# [3] = NCI Yeast Anticancer Drug Screen. Data for the rad50 strain (AID 155);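 also: 0% = growth of vehicle-only cultures of the same strain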; settings: S. cerevisiae rad50 strain growth inhibition, hits give high values
# How it was run: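 DNA repair mutant yeast, compound exposure, growth read-out; inhibition is taken relative to vehicle.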
# [4] = NCI Yeast Anticancer Drug Screen. Data for the mec2-1 strain (AID 157); settings: S. cerevisiae mec2-1 strain, hits give high values
# How it was run: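 Test agents were screened against the mec2-1 yeast strain, with defined DNA repair or cell cycle alteration. Growth was scored as inhibition against vehicle-only controls.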
# [5] = NCI Yeast Anticancer Drug Screen. Data for the rad14 strain (AID 159);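 also: 0% = growth of vehicle-treated control cultures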; settings: S. cerevisiae rad14 strain growth inhibition, hits give high values
# How it was run: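 DNA repair-defective yeast, compound-exposed; % growth inhibition derived by comparison with vehicle-treated controls.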
# [6] = NCI Yeast Anticancer Drug Screen. Data for the sgs1 mgt1 strain (AID 161);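 also: 0% = growth of cultures given vehicle only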; settings: S. cerevisiae sgs1 mgt1 strain, hits give high values
# How it was run: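 Genetically altered yeast, compound exposure, growth inhibition relative to vehicle.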
# [7] = NCI Yeast Anticancer Drug Screen. Data for the CLN2oe strain (AID 163);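 also: 0% = growth of vehicle-only control cultures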; settings: S. cerevisiae CLN2oe strain, hits give high values
# How it was run: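 Here, growth inhibition in a cell-cycle-altered yeast strain after compound exposure was quantified against vehicle control growth.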
# [8] = NCI Yeast Anticancer Drug Screen. Data for the cln2 rad14 strain (AID 165);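 also: 0% = growth equal to vehicle treated cultures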; settings: S. cerevisiae cln2 rad14 strain, hits give high values
# How it was run: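 Growth of compound-exposed yeast (cln2 rad14 genotype) measured and expressed as inhibition relative to vehicle.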
# [9] = NCI Yeast Anticancer Drug Screen. Data for the bub3 strain (AID 167); settings: S. cerevisiae bub3 mutant strain, hits give high values
# How it was run: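 In this screen, a yeast mutant lacking normal mitotic checkpoint function is challenged with compound. Relative growth versus vehicle gives the inhibition value.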
# [10] = NCI Yeast Anticancer Drug Screen. Data for the wt2 strain (AID 169);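 also: 0% = growth of vehicle-treated yeast cultures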; settings: S. cerevisiae wt2 strain growth inhibition, hits give high values
# How it was run: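 Genetically defined yeast strains from a DNA-repair/cell-cycle panel were used. Compound-exposed yeast growth was measured, and the inhibition was calculated relative to vehicle treatment.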
# [11] = NCI Yeast Anticancer Drug Screen. Data for the mlh1 strain (AID 171);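 also: 0% = growth of vehicle-treated control cultures of the same strain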; settings: S. cerevisiae mlh1 strain growth inhibition, hits give high values
# How it was run: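 Here the genetically defined yeast mutant is grown with each compound, and the extent to which its growth falls below that of vehicle-exposed cells is reported.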
# [12] = NCI Yeast Anticancer Drug Screen. Data for the sgs1 strain (AID 173);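 also: 0% = growth of vehicle-only control cultures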; settings: S. cerevisiae sgs1 mutant, hits give high values
# How it was run: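 Relative growth inhibition, referenced to vehicle, was determined in a yeast strain with a defined alteration affecting DNA damage repair or cell cycle control after compound exposure.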
# [13] = NCI Yeast Anticancer Drug Screen. Data for the rad18 strain (AID 177); settings: S. cerevisiae rad18 mutant growth inhibition, hits give high values
# How it was run: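 Screen uses a yeast strain with a defined lesion in DNA damage repair; compound effect is read as loss of growth compared to untreated vehicle cultures.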
# [14] = NCI Yeast Anticancer Drug Screen. Data for the rad50EPP+ strain (AID 151);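 also: 0% = growth of vehicle-treated control cultures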; settings: S. cerevisiae rad50 mutant strain, hits give high values
# How it was run: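 One strain with a rad50 alteration (rad50EPP+) was compound-treated, its growth then compared to that of vehicle controls.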
# [15] = NCI Yeast Anticancer Drug Screen. Data for the mgt1 strain (AID 153); settings: S. cerevisiae mgt1 mutant growth inhibition, hits give high values
# How it was run: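 After exposure of the mgt1 yeast mutant to compound, growth was measured and reported as inhibition compared with vehicle controls.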
# [16] = NCI Yeast Anticancer Drug Screen. Data for the mlh1 rad18 strain (AID 175); settings: S. cerevisiae mlh1 rad18 strain growth inhibition, hits give high values
# How it was run: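 In this whole-cell yeast screen, a strain with altered DNA damage repair is challenged with compound, and its growth is measured against matched vehicle-treated controls.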
# [17] = at 5.0 µM (retest, dose inferred, filed as 0.5)
# [18] = at 50.0 µM (retest, dose inferred, filed as 5.0)
smiles,measurement,setting,value
COC(=O)c1cnc(Cl)c([N+](=O)[O-])c1,growth inhibition,[1]; at 1.2 µM,17%
same,growth inhibition,[1]; at 3.7 µM,53%
same,growth inhibition,[1]; at 11.0 µM,94% (active)
same,growth inhibition,[1]; at 33.0 µM,98% (active)
same,growth inhibition,[1]; at 100.0 µM,99% (active)
same,growth inhibition,[2]; at 1.2 µM,6%
same,growth inhibition,[2]; at 3.7 µM,15%
same,growth inhibition,[2]; at 11.0 µM,82% (active)
same,growth inhibition,[2]; at 33.0 µM,99% (active)
same,growth inhibition,[2]; at 100.0 µM,99% (active)
same,growth inhibition,[3]; at 1.2 µM,22%
same,growth inhibition,[3]; at 3.7 µM,75% (active)
same,growth inhibition,[3]; [17],79% (active)
same,growth inhibition,[3]; at 11.0 µM,97% (active)
same,growth inhibition,[3]; at 33.0 µM,99% (active)
same,growth inhibition,[3]; [18],98% (active)
same,growth inhibition,[3]; at 50.0 µM,99.5% (active)
same,growth inhibition,[3]; at 100.0 µM,99% (active)
same,growth inhibition,[4]; at 1.2 µM,5%
same,growth inhibition,[4]; at 3.7 µM,10%
same,growth inhibition,[4]; [17],41%
same,growth inhibition,[4]; at 11.0 µM,72% (active)
same,growth inhibition,[4]; at 33.0 µM,98% (active)
same,growth inhibition,[4]; [18],99% (active)
same,growth inhibition,[4]; at 50.0 µM,99.5% (active)
same,growth inhibition,[4]; at 100.0 µM,99% (active)
same,growth inhibition,[5]; at 1.2 µM,2%
same,growth inhibition,[5]; at 3.7 µM,18%
same,growth inhibition,[5]; at 11.0 µM,39%
same,growth inhibition,[5]; at 33.0 µM,97% (active)
same,growth inhibition,[5]; at 100.0 µM,99% (active)
same,growth inhibition,[6]; [17],47%
same,growth inhibition,[6]; [18],99% (active)
same,growth inhibition,[6]; at 50.0 µM,99.3% (active)
same,growth inhibition,[7]; at 1.2 µM,0%
same,growth inhibition,[7]; at 3.7 µM,5%
same,growth inhibition,[7]; at 11.0 µM,48%
same,growth inhibition,[7]; at 33.0 µM,97% (active)
same,growth inhibition,[7]; at 100.0 µM,99% (active)
same,growth inhibition,[8]; [17],2%
same,growth inhibition,[8]; [18],98% (active)
same,growth inhibition,[8]; at 50.0 µM,94.8% (active)
same,growth inhibition,[9]; at 1.2 µM,2%
same,growth inhibition,[9]; at 3.7 µM,7%
same,growth inhibition,[9]; [17],24%
same,growth inhibition,[9]; at 11.0 µM,85% (active)
same,growth inhibition,[9]; at 33.0 µM,98% (active)
same,growth inhibition,[9]; [18],99% (active)
same,growth inhibition,[9]; at 50.0 µM,98.9% (active)
same,growth inhibition,[9]; at 100.0 µM,99% (active)
same,growth inhibition,[10]; at 1.2 µM,4%
same,growth inhibition,[10]; at 3.7 µM,20%
same,growth inhibition,[10]; at 11.0 µM,88% (active)
same,growth inhibition,[10]; at 33.0 µM,99% (active)
same,growth inhibition,[10]; at 100.0 µM,99% (active)
same,growth inhibition,[11]; at 1.2 µM,3%
same,growth inhibition,[11]; at 3.7 µM,11%
same,growth inhibition,[11]; at 11.0 µM,92% (active)
same,growth inhibition,[11]; at 33.0 µM,99% (active)
same,growth inhibition,[11]; at 100.0 µM,100% (active)
same,growth inhibition,[12]; at 1.2 µM,5%
same,growth inhibition,[12]; at 3.7 µM,20%
same,growth inhibition,[12]; at 11.0 µM,88% (active)
same,growth inhibition,[12]; at 33.0 µM,98% (active)
same,growth inhibition,[12]; at 100.0 µM,99% (active)
same,growth inhibition,[13]; at 1.2 µM,4%
same,growth inhibition,[13]; at 3.7 µM,29%
same,growth inhibition,[13]; at 11.0 µM,95% (active)
same,growth inhibition,[13]; at 33.0 µM,98% (active)
same,growth inhibition,[13]; at 100.0 µM,99% (active)
NC(CCCCCCCCCCCCC(N)C(=O)c1ccccc1)C(=O)c1ccccc1 (stereo not drawn),growth inhibition,[1]; at 1.2 µM,-3%
same,growth inhibition,[1]; at 3.7 µM,-4%
same,growth inhibition,[1]; at 11.0 µM,88% (active)
same,growth inhibition,[1]; at 33.0 µM,92% (active)
same,growth inhibition,[1]; at 100.0 µM,96% (active)
same,growth inhibition,[14]; at 1.2 µM,-2%
same,growth inhibition,[14]; at 3.7 µM,-1%
same,growth inhibition,[14]; at 11.0 µM,-2%
same,growth inhibition,[14]; at 33.0 µM,-1%
same,growth inhibition,[14]; at 100.0 µM,-3%
same,growth inhibition,[15]; at 1.2 µM,-5%
same,growth inhibition,[15]; at 3.7 µM,-9%
same,growth inhibition,[15]; at 11.0 µM,17%
same,growth inhibition,[15]; at 33.0 µM,39%
same,growth inhibition,[15]; at 100.0 µM,94% (active)
same,growth inhibition,[3]; at 1.2 µM,-3%
same,growth inhibition,[3]; at 3.7 µM,-6%
same,growth inhibition,[3]; [17],-9%
same,growth inhibition,[3]; at 11.0 µM,81% (active)
same,growth inhibition,[3]; at 33.0 µM,85% (active)
same,growth inhibition,[3]; [18],88% (active)
same,growth inhibition,[3]; at 50.0 µM,-5.55%
same,growth inhibition,[3]; at 100.0 µM,93% (active)
same,growth inhibition,[4]; at 1.2 µM,-6%
same,growth inhibition,[4]; at 3.7 µM,-15%
same,growth inhibition,[4]; [17],-15%
same,growth inhibition,[4]; at 11.0 µM,43%
same,growth inhibition,[4]; at 33.0 µM,61%
same,growth inhibition,[4]; [18],92% (active)
same,growth inhibition,[4]; at 50.0 µM,-9.95%
same,growth inhibition,[4]; at 100.0 µM,91% (active)
same,growth inhibition,[5]; at 1.2 µM,-6%
same,growth inhibition,[5]; at 3.7 µM,-12%
same,growth inhibition,[5]; at 11.0 µM,38%
same,growth inhibition,[5]; at 33.0 µM,62%
same,growth inhibition,[5]; at 100.0 µM,96% (active)
same,growth inhibition,[6]; [17],-10%
same,growth inhibition,[6]; [18],94% (active)
same,growth inhibition,[6]; at 50.0 µM,-12.2%
same,growth inhibition,[8]; [17],-26%
same,growth inhibition,[8]; [18],92% (active)
same,growth inhibition,[8]; at 50.0 µM,-32.3%
same,growth inhibition,[9]; at 1.2 µM,-3%
same,growth inhibition,[9]; at 3.7 µM,0%
same,growth inhibition,[9]; [17],4%
same,growth inhibition,[9]; at 11.0 µM,74% (active)
same,growth inhibition,[9]; at 33.0 µM,95% (active)
same,growth inhibition,[9]; [18],94% (active)
same,growth inhibition,[9]; at 50.0 µM,-2.55%
same,growth inhibition,[9]; at 100.0 µM,91% (active)
same,growth inhibition,[10]; at 1.2 µM,-4%
same,growth inhibition,[10]; at 3.7 µM,-8%
same,growth inhibition,[10]; at 11.0 µM,83% (active)
same,growth inhibition,[10]; at 33.0 µM,96% (active)
same,growth inhibition,[10]; at 100.0 µM,96% (active)
same,growth inhibition,[11]; at 1.2 µM,-4%
same,growth inhibition,[11]; at 3.7 µM,-10%
same,growth inhibition,[11]; at 11.0 µM,59%
same,growth inhibition,[11]; at 33.0 µM,94% (active)
same,growth inhibition,[11]; at 100.0 µM,93% (active)
same,growth inhibition,[12]; at 1.2 µM,-5%
same,growth inhibition,[12]; at 3.7 µM,-7%
same,growth inhibition,[12]; at 11.0 µM,82% (active)
same,growth inhibition,[12]; at 33.0 µM,96% (active)
same,growth inhibition,[12]; at 100.0 µM,95% (active)
same,growth inhibition,[16]; [17],-8%
same,growth inhibition,[16]; [18],-13%
same,growth inhibition,[16]; at 50.0 µM,-10.4%
same,growth inhibition,[13]; at 1.2 µM,-6%
same,growth inhibition,[13]; at 3.7 µM,-9%
same,growth inhibition,[13]; at 11.0 µM,41%
same,growth inhibition,[13]; at 33.0 µM,96% (active)
same,growth inhibition,[13]; at 100.0 µM,96% (active)

# Source: PubChem BioAssay (NCI)
